# Compound activity from PubChem.
# D2 antagonist = antagonists of human D2 dopamine receptor | HEK293 TREx D2 cells, calcium flux, dopamine EC80 | inhibition, % at 10 µM | actives 2% (n = 340,000) | P14416; in the data active means inhibition above about 30%; inactive means below that, where a call was filed; further: 0% is about no effect
# Target sequence (P14416 whole entry, looked up): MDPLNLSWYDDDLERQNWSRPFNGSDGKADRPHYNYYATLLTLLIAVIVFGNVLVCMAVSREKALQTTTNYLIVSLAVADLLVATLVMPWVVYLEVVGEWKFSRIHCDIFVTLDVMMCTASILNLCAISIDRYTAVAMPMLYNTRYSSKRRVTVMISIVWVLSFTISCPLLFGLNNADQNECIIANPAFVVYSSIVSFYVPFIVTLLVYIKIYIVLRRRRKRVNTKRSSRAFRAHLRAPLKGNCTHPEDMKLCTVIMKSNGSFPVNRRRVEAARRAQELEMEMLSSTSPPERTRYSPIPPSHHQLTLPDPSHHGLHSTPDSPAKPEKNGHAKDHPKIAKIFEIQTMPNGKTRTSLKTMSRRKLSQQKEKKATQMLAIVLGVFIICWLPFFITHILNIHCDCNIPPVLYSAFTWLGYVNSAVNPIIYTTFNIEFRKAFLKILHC
#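 Compounds are added to dye-loaded, induced HEK293 T-REx cells coupled to calcium release via D2; after a 3 min kinetic read an EC80 dopamine stimulus is given and fluorescence is recorded for 3 more min.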
# D2 PAM-1 = potentiates the human D2 dopamine receptor allosterically; P14416; DiscoveRx D2 beta-arrestin cells, luminescence, 90 min; 100% = 57 uM dopamine signal; potentiation, % (no concentration beside the values); actives 0.23% (n = 360,000); in the data active means potentiation above about 50%; inconclusive means mostly about 30% to 49%
#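 PathHunter beta-arrestin assay in DiscoveRx D2 cells. Compounds were added with an EC20 of dopamine (50 nM final) for 90 min at 37 deg C. Luminescence was read 1 h after detection reagent, with 57 uM dopamine as the EC100 control.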
# D2 ag-1 = D2 dopamine receptor (human) agonism; HEK293 T-REx D2 cells, calcium flux agonist mode; activation, % at 2 µM; P14416; actives 0.53% (n = 340,000);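 active means activation over 3 SD above normal in the single-dose calcium agonist read, cut at about 30% in these data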; further: 0% is about no effect
#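 Tetracycline-induced HEK293 Trex cells with D2 receptor force-coupled to calcium signaling, plated overnight at 30 C and loaded with no-wash calcium dye. Calcium flux read kinetically for 180 s after compound addition; responses flag agonists.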
# D2 PAM-2 = positive allosteric modulators of human D2 dopamine receptor. HEK293 T-REx D2, calcium flux, EC20 dopamine potentiation. actives 0.34% (n = 340,000). potentiation, % at 10 µM. P14416. AID 485347;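 active means potentiation over 3 SD above the plate norm, cut at about 30% in these data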; further: 0% is about no effect
#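 Using a no-wash calcium dye in inducible, force-coupled HEK293 Trex cells expressing D2, we tracked fluorescence each second for 180 s after compound, then for 180 s after EC20 dopamine to detect augmented signalling.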
# D2 ag-2 = activates the human D2 dopamine receptor; DiscoveRx PathHunter D2 beta-arrestin, luminescence, 90 min; 100% = 57 uM dopamine signal; activation, % (no concentration beside the values); AID 624465; actives 0.084% (n = 360,000); P14416; in the data active means activation above about 40%; inconclusive means between about 15% and that limit
#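 Agonist mode: compounds alone added to overnight-plated D2 PathHunter cells for 90 min at 37 C, with 57 uM final dopamine (EC100) defining full response. Beta-arrestin recruitment detected by chemiluminescent reagent, read after 1 h at ambient temperature.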
# D3 ag = D3 receptor agonism confirmed, beta-arrestin readout. shares compounds with D2 ag-1. DiscoveRx D3 beta-arrestin cells, luminescence, 90 min. Potency, µM (highest dose often 76.9 µM), for the others: at the top dose activation, hits mostly activators. actives 4% (n = 2,300);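 further: potency means the concentration at half of the fitted maximal effect; 100% = dopamine control response; nearly all actives have a fitted effect of over 70% in size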
# D2 ag-3 = counter-screen for D3 agonists: human D2 dopamine receptor agonism | shares compounds with D2 ag-1 | DiscoveRx PathHunter D2 beta-arrestin, luminescence, 90 min; response scale: percent relative to full dopamine signal | Potency, µM (titrated, usually from 76.9 µM), for inactives: at the highest dose activation, hits mostly activators | actives 5.9% (n = 2,300); further: potency means the concentration at half of the fitted maximal effect; % of control where 0% means no effect; nearly all actives have a fitted effect of over 70% in size
# Active calls of the source: *; ? = inconclusive; nt = no result shown. Hits are enriched below; roughly 2.4% of the tested compounds scored in any of these assays. Unless noted, the call rests on the fitted dose curve; in most records, active means well fitted activation curve with a large enough effect; inconclusive means small, poorly fitted or top-dose-only effect; inactive means flat fitted curve, though single readings scatter.
SMILES,D2 antagonist,D2 PAM-1,D2 ag-1,D2 PAM-2,D2 ag-2,D3 ag,D2 ag-3
COC(=O)C(C)Sc1ccc2nnc(CCNS(=O)(=O)c3ccc(C)cc3)n2n1 (stereo not given),1,-9,-1,0,-3,nt,nt
COc1ccc(C)cc1NC(=O)c1ccc2c(c1)N(Cc1cccc(Cl)c1)C(=O)c1ccccc1S2=O (stereo not given),nt,nt,nt,24,nt,nt,nt
O=S(=O)(c1ccc(OCC(O)CN2CCC(Cc3ccccc3)CC2)cc1)N1CCOCC1 (stereo not given),27,-16,63*,-23,7,-4%,20%
CC(=O)Nc1ccc(NC(=O)C(C)OC(=O)CC2CCCC2)cc1 (stereo not given),0,9,-1,1,-2,nt,nt
COc1cc(-c2cc3n(C)c(C)c(CCC(=O)NC4CCC(C)CC4)c(=O)n3n2)cc(OC)c1OC (stereo not given),nt,nt,nt,5,nt,nt,nt
Cc1ccc(NC(=O)Cn2c(=O)c(C(F)(F)F)nc3ccccc32)c(C)c1,nt,nt,0,-7,nt,nt,nt
c1ccc2c(C3CCO3)cccc2c1 (stereo not given),nt,-6,nt,nt,-2,0%,-3%
COc1cccc(OCC(O)CN2CCN(c3ccccn3)CC2)c1 (stereo not given),91*,21,73*,-27,?,?,3.5µM*
O=C(Nc1ccccc1Cl)N1CCN(c2ccccn2)CC1,15,9,64*,-24,5,-2%,-1%
COc1ccccc1N1CCN(C(=O)CSc2nnnn2C2CC2)CC1,2,-15,1,1,-2,nt,nt
Cc1ccc(S(=O)(=O)N2CCOCC2)cc1NC(=O)CNCc1cccnc1,60*,63*,77*,-17,48*,3.5µM*,35µM*
COc1ccccc1N1CCN(C(=O)c2cc(CC(C)C)on2)CC1,nt,nt,0,3,nt,nt,nt
O=C(COc1ccccc1Cl)NNC(=O)Cn1[nH]c(=O)c2ccccc2c1=O,0,-1,0,9,-3,-5%,-7%
Cc1cc(-c2n[nH]c(=S)n2/N=C/c2sccc2C)n[nH]1,-15,-2,66*,-26,-2,-16%,-12%
COc1ccccc1Nc1nn2c(=O)c3ccc(C(=O)NCc4ccc(F)cc4)cc3nc2s1,nt,nt,1,2,nt,nt,nt
CCS(=O)(=O)c1nc(S(=O)(=O)c2ccc(Cl)cc2)c(NCc2ccc(Cl)cc2)s1,nt,nt,0,-2,nt,nt,nt
Cc1ccccc1Cn1c(CN2CCC(C(=O)NCc3cccnc3)CC2)cc2ccccc21,nt,nt,nt,5,nt,nt,nt
COc1ccc(/C(N)=N/OC(=O)c2cccc([N+](=O)[O-])c2)cc1,13,25,-1,-4,8,nt,nt
Cc1ccc(CNC(=O)Cn2cc(S(=O)(=O)Cc3ccccc3F)c3ccccc32)cc1,nt,nt,-2,7,nt,nt,nt
CCOc1ccccc1NC(=O)C(NS(=O)(=O)c1ccc2c(c1)CCC(=O)N2)c1ccccc1 (stereo not given),nt,nt,1,-1,nt,nt,nt
Cc1ccc(Cl)cc1-n1c(CCC(=O)O)ccc1-c1cccs1,nt,nt,0,12,nt,nt,nt
CCN(c1ccccc1)S(=O)(=O)c1ccc2[nH]cc(C(=O)NCc3ccc(C)cc3)c(=O)c2c1,nt,nt,9,4,nt,nt,nt
CCOC(=O)N1CCC(NCCNC(=O)c2cccs2)CC1,6,-26,6,nt,8,-9%,11%
O=C(CSc1ccc(-c2ccccn2)nn1)Nc1cccc(F)c1,-11,-4,71*,-20,2,10%,9%
Cn1c(CCN2CCCC2)nc2cc(NS(=O)(=O)c3ccc(Cl)cc3)ccc21,3,-28,0,-6,1,nt,nt
SMILES,D2 antagonist,D2 PAM-1,D2 ag-1,D2 PAM-2,D2 ag-2,D3 ag,D2 ag-3
CCOc1ccccc1N1C(=O)CC(Sc2ncccc2C(=O)O)C1=O (stereo not given),36*,5,0,-11,-1,nt,nt
O=C(NCCN1CCN(c2cccc(Cl)c2)CC1)C1CCCN(S(=O)(=O)c2cnc[nH]2)C1 (stereo not given),81*,25,81*,-17,1,?,?
Cc1cc(C)cc(OC(=O)c2snnc2C)c1,nt,nt,-1,9,nt,nt,nt
Cc1noc(C)c1COc1ccc(C(=O)N(C)CCOc2ccccc2)cc1,-22,-2,0,-26,12,-8%,6%
CCOC(=O)C1=NOC(CNC(=O)c2c(-c3ccccc3Cl)noc2C)C1 (stereo not given),-8,-13,1,3,-1,nt,nt
Cc1ccc(C)c(N/C(N)=N/c2nc(C)cc(C)n2)c1,22,-26,56*,-19,-8,-2%,16%
O=C(c1ccco1)N1CCN(Cc2ccc(Br)cc2)CC1,80*,?,79*,-20,58*,?,16µM*
O=C(N1CCN(c2ccccc2)CC1)C12CC3CC(CC(C3)C1)C2,72*,-2,80*,-30,7,22%,21%
COc1ccc(CNC(C)CCc2ccccc2)cc1 (stereo not given),62*,-25,64*,-26,3,-1%,10%
OC(COc1ccccc1)CN1CCN(c2ncccn2)CC1 (stereo not given),39*,-8,9,-5,0,15%,10%
CSc1ccccc1C(=O)NCC1CCCO1 (stereo not given),2,-3,0,2,0,nt,nt
NCC(O)(c1ccc(Cl)cc1)c1ccc(Cl)cc1,20,-7,26,-5,1,6%,2%
O=C(O)c1ccc(CSc2nc3ccccc3c(=O)n2-c2ccccc2)cc1,48*,26,58*,-18,6,0%,-3%
Cn1c(=O)cc(SCC(=O)NCCCN2CCN(c3ccccc3F)CC2)c2ccccc21,92*,-3,75*,-23,?,16%,?
O=C(C[n+]1cc(-c2ccccc2)n2c1CCC2)N1c2ccccc2Sc2ccccc21,37*,-24,64*,-29,0,1%,12%
Cc1ccc(S(=O)(=O)N2CCC3(CC2)OCCN3S(=O)(=O)c2cccs2)cc1,nt,-2,nt,nt,-1,nt,nt
